Bioassay records as filed in PubChem.
Most compounds without a hit are left out; they make up all but 2.4% or so of the library.
D2 antag: antagonizes the human D2 dopamine receptor; P14416; HEK293 TREx D2 cells, calcium flux, dopamine EC80; inhibition, % at 10 µM; actives 2% (n = 340,000); AID 485344; in the data active means inhibition above about 30%; inactive means below that, where a call was filed
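In this primary screen, negative modulation is detected by tracking calcium flux after an EC80 dopamine challenge in inducible HEK293 T-REx D2 cells preexposed to test compound for 180 s.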
D2 PAM-1: D2 dopamine receptor (human) potentiation | P14416 | HEK293 T-REx D2, calcium flux, EC20 dopamine potentiation | potentiation, % at 10 µM | actives 0.34% (n = 340,000);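 active means potentiation over 3 SD above the plate norm, cut at about 30% in these data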
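Calcium flux readout, no-wash dye, 1 read/s. Inducible HEK293 Trex D2 line, overnight 30 C. Compound alone 180 s (agonist flags), then EC20 dopamine, another 180 s to score potentiation.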
D2 PAM-2: human D2 receptor positive allosteric modulation. P14416. DiscoveRx D2 beta-arrestin cells, luminescence, 90 min; 100% = 57 uM dopamine signal. potentiation, % (concentration not given with the values). actives 0.23% (n = 360,000). AID 624464; in the data active means potentiation above about 50%; inconclusive means mostly about 30% to 49%
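D2 cells co-treated with compound plus 50 nM dopamine (EC20) for 90 min at 37 deg C to detect potentiation. Beta-arrestin recruitment was read as enzyme-fragment luminescence after 1 h at ambient temperature. Full response was set by 57 uM dopamine.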
D2 ag-1: activates the human D2 dopamine receptor; actives 0.53% (n = 340,000); activation, % at 2 µM; HEK293 T-REx D2 cells, calcium flux agonist mode; P14416;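 active means activation over 3 SD above normal in the single-dose calcium agonist read, cut at about 30% in these data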
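Calcium-flux readout, 1 cycle/sec over 180 s following compound pin transfer, in inducible HEK293 Trex D2 cells (force-coupled); dopamine controls included. Positive calcium responses during this window marked compounds as potential agonists.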
D2 ag-2: human D2 receptor agonism in beta-arrestin assay; P14416; DiscoveRx PathHunter D2 beta-arrestin, luminescence, 90 min; 100% = 57 uM dopamine signal; activation, % (concentration not given with the values); actives 0.084% (n = 360,000); in the data active means activation above about 40%; inconclusive means between about 15% and that limit
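DiscoveRx PathHunter D2 beta-arrestin cells (2,100/well) attached overnight, then compound-stimulated 90 min at 37 C in HBSS/10 mM HEPES/0.1% Tween-20 buffer; beta-galactosidase complementation read by luminescence after 1 h at ambient temperature. Dopamine 57 uM final (EC100) as control.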
D3 ag: confirmation of human D3 dopamine receptor agonists, beta-arrestin; shares compounds with D2 ag-1; DiscoveRx D3 beta-arrestin cells, luminescence, 90 min; Potency, µM (top dose mostly 76.9 µM), hits mostly activators; actives 4% (n = 2,300); AID 720506; further: nearly all actives have a fitted effect of over 70% in size
Target sequence (P35462 whole entry, looked up): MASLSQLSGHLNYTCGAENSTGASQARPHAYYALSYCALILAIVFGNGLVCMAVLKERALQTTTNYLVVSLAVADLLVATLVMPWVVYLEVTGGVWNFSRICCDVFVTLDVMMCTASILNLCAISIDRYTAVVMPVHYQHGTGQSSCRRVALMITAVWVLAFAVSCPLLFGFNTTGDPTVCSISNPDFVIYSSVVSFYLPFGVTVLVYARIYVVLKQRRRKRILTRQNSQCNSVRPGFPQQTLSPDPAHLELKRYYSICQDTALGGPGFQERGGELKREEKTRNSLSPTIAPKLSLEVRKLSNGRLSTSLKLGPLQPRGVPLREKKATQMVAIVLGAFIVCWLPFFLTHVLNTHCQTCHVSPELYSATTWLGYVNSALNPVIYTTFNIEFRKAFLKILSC
D2 ag-3: activates human D2 dopamine receptor in D3 counterscreen. shares compounds with D2 ag-1. DiscoveRx PathHunter D2 beta-arrestin, luminescence, 90 min; response scale: percent relative to full dopamine signal. Potency, µM (highest dose often 76.9 µM), most hits filed as activators. actives 5.9% (n = 2,300); further: nearly all actives have a fitted effect of over 70% in size
Each line names hits and unclear results; the compound was inactive in the other large screens (follow-up assays come after a bar, where shown). Unless noted, the call rests on the fitted dose curve; in most records, active means well fitted activation curve with a large enough effect; inconclusive means small, poorly fitted or top-dose-only effect; inactive means flat fitted curve, though single readings scatter.

CC[C@H]1C2C[C@H]3[C@@H]4N(C)c5ccccc5C45C[C@H](C2[C@H]5O)N3[C@@H]1O (stereo not given in full)	D2 antag 35.8
Cc1ccc2c(c1Cl)NC(C(=O)O)C1CC(Sc3ccccc3[N+](=O)[O-])C(Cl)C21 (stereo not given)	none
CN(CCc1nnc(N)s1)[N+](=O)[O-]	D2 antag 47.6
CNC(C(=O)c1ccccc1)C(OC(C)=O)c1cccc([N+](=O)[O-])c1 (stereo not given)	none
COc1ccccc1N1CCN(Cc2ccc(SC)cc2)CC1	D2 antag 78.8
CN1CCc2c([nH]c3ccccc23)C1	D2 antag 51.4
Clc1ccccc1N1CCN(Cc2ccc3c(c2)OCO3)CC1	D2 antag 60.2, D2 ag-1 71.3 | D3 ag inactive | D2 ag-3 inconclusive
COc1c(O)cc2c(c1OC)-c1ccc(SC)c(=O)cc1C(NC(C)=O)CC2 (stereo not given)	none (no result: D2 antag, D2 PAM-1, D2 ag-1)
CC(=Nc1ccccc1N)c1c(O)n(C)c(=O)[nH]c1=O	none
Cc1ccccc1CC(=O)N(CCN(C)C)CC1CCCN(Cc2ccccc2F)C1 (stereo not given)	none
O=c1[nH]c(=O)n(CCc2ccccc2)c(O)c1C=NCCCn1ccnc1	none
CCC1C2Cn3c(nc4ccccc43)C1N(C)O2 (stereo not given)	D2 PAM-1 33.9
CCOc1ccc(CN2C(=O)c3ccccc3Sc3ccc(C(=O)N4CCC5(CC4)OCCO5)cc32)cc1	none (no result: D2 antag, D2 PAM-2, D2 ag-2)
Cc1ccccc1N1CCN(Cc2ccc3c(c2)OCO3)CC1	D2 antag 83.0 | D3 ag inactive | D2 ag-3 inactive
Cc1ccnc(-n2c(-c3ccccc3)nc3ccccc3c2=O)c1	D2 antag 33.0
CCN1CCN(Cc2cc(C(C)(C)C)c(O)c(C(C)(C)C)c2)CC1	D2 antag 45.9 (no result: D2 PAM-2, D2 ag-2)
COc1ccccc1N1CCN(Cc2ccc(Cl)cc2Cl)CC1	D2 antag 34.7
COCc1ccc(CN2CCCC(C(=O)c3sccc3C)C2)o1 (stereo not given)	D2 antag 38.3
CC1CN1P(=O)(Oc1ccc2ccccc2c1)N1CC1C (stereo not given)	none (no result: D2 antag, D2 PAM-1, D2 ag-1)
Cc1cc(C)c(NC2=NCCCS2)c(C)c1	D2 PAM-1 50.3
Cc1ccc(C2SCC(=O)Nc3c2c(=O)[nH]n3C2CCOC(C)(C)C2)cc1 (stereo not given)	D2 antag 37.0
O=C(c1cc(F)ccc1F)C1CCCN(Cc2cc(Cl)ccc2O)C1 (stereo not given)	none
Cc1cccc(C)c1NC1=NCCCS1	none
CNCCc1c[nH]c2ccccc12	none
CCC(N)Cc1c[nH]c2ccccc12 (stereo not given)	none | D3 ag inactive | D2 ag-3 inactive
Fc1cccc(F)c1CN1CCN(c2ccc(Cl)cc2)CC1	none
c1ccc(CN2CCc3nc4ccccc4cc3C2)cc1	D2 antag 76.4, D2 ag-1 78.0, D2 ag-2 95.1
CSc1ccc(CN2CCN(c3ccccc3C)CC2)cc1	D2 antag 70.8
CCN1CCN(c2ccc(NC(C)=O)cc2Cl)CC1	D2 antag 41.6
Cc1[nH]c2ccccc2c1CCCNC1CCCCC1	D2 antag 38.8
O=C1C=C(N2CC2)c2ccccc2C1=O	D2 ag-2 50.8 (no result: D2 antag, D2 PAM-1, D2 ag-1)
CCN(CC)CCCN=C(C)c1c(O)n(-c2ccccc2)c(=O)[nH]c1=O	none
CCOP(=O)(OCC)/C(C#N)=C/c1ccc(Br)cc1	none
Clc1ccccc1CN1CCN(c2ccccc2Cl)CC1	none
N#CC1(c2ccccc2)CCN(C2CC(=O)N(c3ccc(F)cc3)C2=O)CC1 (stereo not given)	D2 PAM-1 30.9
Clc1ccc2c(c1)C(c1ccccc1Cl)=NCc1nnc(N3CCN(CCOc4ccccc4)CC3)n1-2	D2 antag 64.9, D2 ag-1 57.7 | D3 ag inconclusive | D2 ag-3 inactive
CCCCCCNC(=O)N[C@H](Cc1ccc(O)cc1)C(=O)NCCC[C@H]1CN2C(=NC[C@H]2CCC)N1CC1CCC1	D2 antag 33.7 (no result: D2 PAM-2, D2 ag-2)
Fc1ccccc1N1CCN(Cc2c(F)cccc2F)CC1	D2 ag-1 35.7 | D3 ag inactive | D2 ag-3 inactive
CCN1CCN(c2ccc(N)cc2C)CC1	none
COc1ccc2c(CCN)c[nH]c2c1	none
O=S1(=O)N(CCN2CC=C(c3c[nH]c4cc(F)ccc34)CC2)c2cccc3c2N1CCC3	D2 antag 63.7
COc1ccccc1CN1CCN(Cc2ccc(Cl)cc2)CC1	D2 antag 76.4
Cc1ccc(CN2C3CCCC2CC(NC(=S)NCc2ccccc2)C3)cc1 (stereo not given)	D2 antag 104.4
COC(=O)C1=CCCN(C)C1	D2 ag-1 31.5
COc1ccccc1OCC#CCN1CCCC(C)C1 (stereo not given)	D2 antag 57.5
CNC(=S)NC1CC2CCCC(C1)N2CC(C)C (stereo not given)	none (no result: D2 antag, D2 PAM-1, D2 ag-1)
c1ccc2cc(CC3=NCCN3)ccc2c1	none
Cc1ccc(CN2CCN(Cc3ccccc3F)CC2)cc1	D2 antag 38.9
COc1ccc(CN2CCN(Cc3ccccc3OC)CC2)cc1	none
Clc1ccc2c(c1)C(c1ccccc1Cl)=NCc1nnc(N3CCN(CCSc4ccccc4)CC3)n1-2	none
CCCCCc1nc2c(c(=O)c3ccccc3n2C)c(=O)n1C1CCCCCC1	D2 antag 45.8, D2 ag-1 36.3 | D3 ag inactive | D2 ag-3 inactive
CCC12CN3CCN(CC(C3)/C1=N\O)C2	none
COc1ccccc1OCC#CCN1CCCCCC1	none (no result: D2 antag, D2 PAM-1, D2 ag-1)
C[C@]12CCC3C(CC[C@@H]4C[C@@H](O)CC[C@]34C)C1CC[C@@H]2O (stereo not given in full)	none (no result: D2 antag, D2 PAM-1, D2 ag-1)
COc1cccc(CN2CC=C(c3ccc(F)cc3)CC2)c1	D2 antag 72.4
CCCCCc1nc2ccccc2c(=O)n1-c1ccc(C)cc1	none (no result: D2 antag, D2 PAM-2, D2 ag-2)
CN1CCN(Cc2nc3ccccc3n2C)CC1	none
Fc1ccccc1N1CCN(Cc2ccc3c(c2)OCO3)CC1	D2 antag 88.4, D2 ag-1 78.4, D2 ag-2 42.4 | D3 ag inconclusive | D2 ag-3 inconclusive
CN1CCc2nc3sc(C#N)c(N)c3c(-c3cccs3)c2C1	none
O=C1c2ccccc2-c2c1nc1c([n+]2[O-])CCCC1	none | D3 ag inactive | D2 ag-3 inactive
COC(=O)c1ccc(CN2CCN(Cc3ccccc3)CC2)cc1	none
